Assay [1] can be described thus: qHTS assay to identify small molecule antagonists of the glucocorticoid receptor (GR) signaling pathway - cell viability counter screen (AID 720693). Further: nearly all actives have a fitted effect of over 55% in size.
Assay [2] in a line: qHTS assay for identifying genotoxic compounds that show differential cytotoxicity against isogenic chicken DT40 cell lines with known DNA damage response pathways - wild type cell line (AID 743012). Further: nearly all actives have a fitted effect of over 60% in size. Further: potency means the concentration at half of the fitted maximal effect. An outline of the steps:
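Viability of DNA repair-proficient chicken DT40 cells was assessed by CellTiter-Glo luminescence following 40 h compound exposure at 37 C/5% CO2.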
(qHTS replaces the single test concentration by a dilution series.)

Assay [3] in a line: qHTS assay for identifying genotoxic compounds that show differential cytotoxicity against isogenic chicken DT40 cell lines with known DNA damage response pathways - Rev3 mutant cell line (AID 743014). Further: nearly all actives have a fitted effect of over 55% in size. Further: potency means the concentration at half of the fitted maximal effect.
Assay [4] in a line: qHTS assay for identifying genotoxic compounds that show differential cytotoxicity against isogenic chicken DT40 cell lines with known DNA damage response pathways - Rad54/Ku70 mutant cell line (AID 743015). Further: nearly all actives have a fitted effect of over 60% in size. Further: potency means the concentration at half of the fitted maximal effect.
A short description of assay [5]: qHTS assay to identify small molecule antagonists of the androgen receptor (AR) signaling pathway - cell viability counter screen (AID 743033; further: nearly all actives have a fitted effect of over 45% in size).
Assay [6] deals with Androgen receptor (Homo sapiens) (UniProt P10275). The assay is described as follows: qHTS assay to identify small molecule agonists of the androgen receptor (AR) signaling pathway (AID 743036; active means well fitted activation curve with a large enough effect in the signal ratio in the repeat runs, with a control signal flat, not every such curve was filed as active; the % refers to the signal ratio). An outline of the steps:
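Screening used 2,000 AR-bla HEK293 cells per well, treated 16 h at 37C with test compounds in DMSO alongside positive and DMSO-only controls; beta-lactamase activity was then read by LiveBLAzer B/G FRET fluorescence after 2 h at room temperature.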

Assay [7] shares this target. The assay is described as follows: qHTS assay to identify small molecule agonists of the androgen receptor (AR) signaling pathway using the MDA cell line (AID 743040; further: nearly all actives have a fitted effect of over 20% in size). The note with it: MDA-kb2 AR-luc cells, MMTV luciferase, 16 h; activity change: at 70.3 µM (top of the series), stronger effect = higher value. The method, boiled down:
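Stable MMTV-luciferase reporter in MDA-kb2 cells; note the promoter carries GR as well as AR response elements. 16 h compound treatment, 37C, 0% CO2; ONE-Glo luminescence endpoint.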

Assay [8] in a line: qHTS assay to identify small molecule antagonists of the androgen receptor (AR) signaling pathway using the MDA cell line - cell viability counter screen (AID 743041; further: nearly all actives have a fitted effect of over 45% in size). The method, boiled down:
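Using the breast carcinoma line MDA-kb2 AR-luc, test chemicals were co-incubated with R1881 for 16 h; CellTiter-Fluor reagent, added at 15.5 h, provided a fluorescence measure of live cells.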

For assay [9], the target named is Androgen receptor (Homo sapiens) (UniProt P10275). The assay is described as follows: qHTS assay to identify small molecule antagonists of the androgen receptor (AR) signaling pathway using the MDA cell line (AID 743042; further: nearly all actives have a fitted effect of over 55% in size; further: potency means the concentration at half of the fitted maximal effect). An outline of the steps: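 Antagonist mode: compounds plus R1881 agonist added to MDA-kb2 AR-luc cells, incubated 16 h at 37C. Luciferase reporter luminescence quantified, with multiplexed CellTiter-Fluor readout for cell viability.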
Sequence of Androgen receptor (Homo sapiens) (P10275 whole entry, looked up): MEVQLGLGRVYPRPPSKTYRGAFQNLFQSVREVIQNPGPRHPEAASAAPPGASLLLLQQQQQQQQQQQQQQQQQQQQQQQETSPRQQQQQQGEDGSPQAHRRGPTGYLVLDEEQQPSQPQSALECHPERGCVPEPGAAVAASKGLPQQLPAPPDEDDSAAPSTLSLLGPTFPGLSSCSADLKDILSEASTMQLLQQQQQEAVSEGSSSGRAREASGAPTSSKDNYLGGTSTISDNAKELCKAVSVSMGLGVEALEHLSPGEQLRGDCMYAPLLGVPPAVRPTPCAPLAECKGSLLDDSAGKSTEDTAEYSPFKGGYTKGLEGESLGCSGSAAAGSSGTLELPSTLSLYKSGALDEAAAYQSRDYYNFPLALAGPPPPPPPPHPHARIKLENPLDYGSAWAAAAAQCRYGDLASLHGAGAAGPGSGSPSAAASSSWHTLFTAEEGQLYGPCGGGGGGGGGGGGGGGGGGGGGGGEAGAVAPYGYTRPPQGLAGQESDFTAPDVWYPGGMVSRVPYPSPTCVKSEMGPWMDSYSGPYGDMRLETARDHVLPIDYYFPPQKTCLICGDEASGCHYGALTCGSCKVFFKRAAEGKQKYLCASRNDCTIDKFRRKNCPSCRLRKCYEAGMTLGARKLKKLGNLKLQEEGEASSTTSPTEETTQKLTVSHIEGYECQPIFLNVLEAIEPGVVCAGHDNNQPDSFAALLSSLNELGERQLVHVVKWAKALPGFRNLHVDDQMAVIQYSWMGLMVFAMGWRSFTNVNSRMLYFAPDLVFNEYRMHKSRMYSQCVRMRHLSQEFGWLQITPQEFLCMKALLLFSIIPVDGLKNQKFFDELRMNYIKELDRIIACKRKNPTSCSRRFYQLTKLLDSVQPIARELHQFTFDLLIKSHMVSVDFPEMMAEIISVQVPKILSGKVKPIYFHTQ

Assay [10] can be described thus: qHTS assay to identify small molecule antagonists of the thyroid receptor (TR) signaling pathway - cell viability counter screen (AID 743064). Further: nearly all actives have a fitted effect of over 50% in size. Further: potency means the concentration at half of the fitted maximal effect. An outline of the steps:
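Viability of T3-stimulated (1 nM final) GH3.TRE-Luc cells is measured by CellTiter-Fluor fluorescence after 23.5 h compound exposure at 37 °C plus 30 min reagent incubation.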

Several values for one entry are separate records, joined by “and”; a condition that tells them apart may be missing. Equal values may be shown once. Results filed as inconclusive are left out. Some compounds were tested as several samples or in several runs, with calls that do not always agree. Activity calls are given as the source filed them. Unless noted, the call rests on the fitted dose curve; in most records, active means well fitted curve in the direction sought with a large enough effect in the repeat runs; inconclusive means weak or mixed curves; inactive means no such curve, though single readings can be large; an effect the other way counts as inactive or inconclusive.

`CCN(CC)C(=O)/C(Cl)=C(\C)OP(=O)(OC)OC`: the Potency result in assay [1], in assay [2], in assay [3], in [4], in assay [5] and in assay [6] was “inactive” throughout. Further, the Potency entry in [7], in [8], in assay [9] and in assay [10] was “inactive” throughout.
For `CCC(C)(c1ccc(O)cc1)c1ccc(O)cc1`, the Potency entry in assay [1], in assay [5] and in assay [8] was “inactive” throughout. Besides, the Potency in [2] was 27.3 µM (active); in assay [3] it was 61.1 µM (active) and 34.4 µM (active); in [4], 30.6 µM (active).
`CCCCC(CC)COC(=O)c1ccc(C(=O)OCC(CC)CCCC)c(C(=O)OCC(CC)CCCC)c1` (stereo not drawn): the Potency result in assay [1], in assay [2], in assay [3], in assay [4], in assay [5] and in assay [6] was “inactive” in each case. The Potency entry in assay [7], in assay [8], in [9] and in [10] was “inactive” in each case.
With `N#CC(Br)Br`, the Potency result in [1], in assay [2], in assay [3], in assay [4], in assay [5] and in assay [8] was “inactive” in each case. In [10], the Potency entry is “inactive”.
`C=CCc1ccc2c(c1)OCO2`: the Potency result in assay [1], in [2], in assay [3], in assay [4], in assay [5] and in assay [8] was “inactive” throughout. Further, the Potency entry in assay [10] was “inactive”.
Consider `c1ccc(P(c2ccccc2)c2ccccc2)cc1`, for which the Potency result in assay [1], in assay [5], in assay [8] and in [10] was “inactive” each time. Moreover, the Potency in assay [2] was 55.5 µM (active) and 61.1 µM (active); in [3] it was 12.4 µM (active) and 61.1 µM (active); in assay [4], 19.7 µM (active) and 54.5 µM (active).
Turning to `Nc1ccncc1`, the Potency entry in [1], in assay [2], in [3], in assay [4], in [5] and in assay [6] was “inactive” in each case. Further, the Potency entry in assay [7], in assay [8], in assay [9] and in [10] was “inactive” throughout.
Consider `O=[N+]([O-])c1cccc2ccccc12`, for which the Potency entry in [1], in [2], in assay [3], in assay [4], in [5] and in assay [8] was “inactive” each time. For the same compound, the Potency entry in assay [10] was “inactive”.
As for `O=C(O)CC[N+](=O)[O-]`, the Potency result in [1], in assay [3], in assay [4], in assay [5], in assay [6] and in [7] was “inactive” each time. Besides, the Potency entry in assay [8], in assay [9] and in [10] was “inactive” each time. Further, the Potency in assay [2] was 70.8 µM (active) and inactive.
Take `Cc1c(COC(=O)[C@@H]2[C@H](/C=C(\Cl)C(F)(F)F)C2(C)C)cccc1-c1ccccc1`: the Potency entry in assay [1], in assay [2], in assay [3], in assay [4], in [5] and in [8] was “inactive” throughout.
Turning to `COP(=S)(OC)Oc1cc(Cl)c(Cl)cc1Cl`, the Potency result in assay [1], in assay [2], in assay [3], in assay [4], in [5] and in assay [7] was “inactive” in each case. Moreover, the Potency entry in assay [8], in assay [9] and in [10] was “inactive” each time.
`O=P(O)(O)CCCl`: the Potency result in [1], in assay [2], in assay [3], in [4], in assay [5] and in assay [8] was “inactive” throughout. Moreover, the Potency entry in [10] was “inactive”.
`Nc1ccc(-c2ccc(N)c(N)c2)cc1N`: the Potency result in [1] and in assay [5] was “inactive” in each case. Moreover, the Potency in [2] is 60.9 µM (active) and 9.69 µM (active); in assay [3] it was 60.9 µM (active) and 12.2 µM (active); in assay [4] it was 68.4 µM (active) and 12.2 µM (active).
As for `CCCCCCCCOC(=O)c1ccccc1C(=O)OCCCCCCCC`, the Potency result in [1], in assay [2], in assay [3], in [4], in assay [5] and in assay [6] was “inactive” throughout. For the same compound, the Potency result in [7], in assay [8], in assay [9] and in assay [10] was “inactive” each time.
On to `O=[N+]([O-])c1c(Cl)c(Cl)c(Cl)c(Cl)c1Cl`, for which the Potency result in assay [1], in assay [3], in assay [5], in assay [6], in [7] and in assay [8] was “inactive” throughout. Also, the Potency is 61.1 µM (active) in [2]; “inactive and 61.1 µM (active)” in [4]; “inactive and 43.3 µM (active)” in [9]; 54.5 µM (active) in assay [10].
For the compound `COP(=O)(OC)OC`, the Potency result in assay [1], in assay [2], in assay [3], in [4], in assay [5] and in assay [6] was “inactive” in each case. The Potency entry in [7], in [8], in assay [9] and in assay [10] was “inactive” in each case.
With `c1nc[nH]n1`, the Potency entry in [1], in [2], in assay [3], in assay [4], in [5] and in assay [8] was “inactive” throughout. Further, the Potency result in assay [10] was “inactive”.
`C=C(C)C(=O)OCC1CO1` (stereo not drawn): the Potency entry in [1], in assay [2], in assay [3], in assay [4], in assay [5] and in assay [8] was “inactive” in each case. The Potency result in assay [10] was “inactive”.
In the case of `COC(=O)c1sccc1S(=O)(=O)NC(=O)Nc1nc(C)nc(OC)n1`, the Potency result in assay [1], in assay [2], in assay [3], in assay [4], in [5] and in [8] was “inactive” throughout. The Potency entry in assay [10] was “inactive”.
Take `O=C(NC(=O)c1c(F)cccc1F)Nc1ccc(Cl)cc1`: the Potency entry in assay [1], in assay [2], in [3], in assay [4], in assay [5] and in [8] was “inactive” throughout. Also, the Potency result in [10] was “inactive”.
As for `OCC(O)CO`, the Potency result in assay [1], in assay [2], in [3], in [4], in assay [5] and in assay [8] was “inactive” in each case. Moreover, in assay [10], the Potency result is “inactive”.
In the case of `CCCCCCCCCCCOC(=O)c1ccccc1C(=O)OCCCCCCCCCCC`, the Potency result in assay [1], in assay [2], in [3], in assay [4], in [5] and in assay [8] was “inactive” each time. Moreover, in assay [10], the Potency result was “inactive”.

For the origin of these results see PubChem BioAssay (Tox21).
